Assay results as given in PMC7862700, “An all-to-all approach to the identification of sequence-specific readers for epigenetic DNA modifications on cytosine”.

Key:
Assay in all cases: DAPPL (digital affinity profiling via proximity ligation, sequencing); 10 mM Tris-HCl pH 7.5, 50 mM NaCl, 1 mM DTT, 4% glycerol, room temperature, 30 min; GST-TFs on glutathione beads, 16-mer random dsDNA library, 0.1% formaldehyde crosslink after washing; high values mean tight binding
[1] = target: T1, FLI1 (Homo sapiens, UniProt Q01543 1-452); conditions: protein: recombinant; tags: N-terminal GST; dsDNA, one strand shown
T1 sequence: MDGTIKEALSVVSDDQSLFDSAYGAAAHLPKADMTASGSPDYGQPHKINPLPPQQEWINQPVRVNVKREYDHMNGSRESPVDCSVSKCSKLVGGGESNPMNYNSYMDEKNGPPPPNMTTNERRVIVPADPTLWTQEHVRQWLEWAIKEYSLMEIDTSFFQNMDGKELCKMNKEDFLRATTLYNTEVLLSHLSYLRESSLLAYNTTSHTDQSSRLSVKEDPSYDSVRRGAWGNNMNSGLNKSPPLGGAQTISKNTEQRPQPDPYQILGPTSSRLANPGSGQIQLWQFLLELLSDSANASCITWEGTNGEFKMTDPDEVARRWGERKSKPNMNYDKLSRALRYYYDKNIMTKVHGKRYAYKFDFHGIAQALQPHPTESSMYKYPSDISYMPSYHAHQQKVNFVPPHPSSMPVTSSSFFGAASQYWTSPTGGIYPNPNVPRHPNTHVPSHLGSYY
Summary of the method: (§1)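 Each value of binding signal is a hexamer's read frequency for a factor divided by the same hexamer's frequency in the tag-only sample. Barcoded, bead-captured GST fusions of human transcription factors made in yeast were pooled with that sample and incubated with 200 nmole of a random double-stranded 16-mer DNA library in Tris/NaCl/DTT/glycerol buffer at room temperature for 30 min. Washing, 0.1% formaldehyde crosslinking, proximity ligation, PCR and Illumina NextSeq500 sequencing followed.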

[2] = target: T2, ELK1 (Homo sapiens, UniProt P19419 1-428); conditions: protein: recombinant; tags: N-terminal GST; dsDNA, one strand shown
T2 sequence: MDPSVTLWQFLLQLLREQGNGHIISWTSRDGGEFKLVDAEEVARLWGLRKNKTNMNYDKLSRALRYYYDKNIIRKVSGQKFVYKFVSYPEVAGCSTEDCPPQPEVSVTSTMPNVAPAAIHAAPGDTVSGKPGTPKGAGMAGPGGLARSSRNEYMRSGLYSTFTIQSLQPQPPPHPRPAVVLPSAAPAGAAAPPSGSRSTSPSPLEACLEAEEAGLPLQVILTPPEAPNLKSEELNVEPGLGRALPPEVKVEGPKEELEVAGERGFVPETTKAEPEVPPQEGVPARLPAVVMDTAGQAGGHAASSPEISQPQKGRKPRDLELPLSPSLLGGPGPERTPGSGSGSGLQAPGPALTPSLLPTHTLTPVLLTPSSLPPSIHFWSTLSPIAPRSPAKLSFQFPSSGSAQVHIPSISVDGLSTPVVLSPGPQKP
Summary of the method: as §1

[3] = target: T3, GABPA (Homo sapiens, UniProt Q06546 1-454); conditions: protein: recombinant; tags: N-terminal GST; dsDNA, one strand shown
T3 sequence: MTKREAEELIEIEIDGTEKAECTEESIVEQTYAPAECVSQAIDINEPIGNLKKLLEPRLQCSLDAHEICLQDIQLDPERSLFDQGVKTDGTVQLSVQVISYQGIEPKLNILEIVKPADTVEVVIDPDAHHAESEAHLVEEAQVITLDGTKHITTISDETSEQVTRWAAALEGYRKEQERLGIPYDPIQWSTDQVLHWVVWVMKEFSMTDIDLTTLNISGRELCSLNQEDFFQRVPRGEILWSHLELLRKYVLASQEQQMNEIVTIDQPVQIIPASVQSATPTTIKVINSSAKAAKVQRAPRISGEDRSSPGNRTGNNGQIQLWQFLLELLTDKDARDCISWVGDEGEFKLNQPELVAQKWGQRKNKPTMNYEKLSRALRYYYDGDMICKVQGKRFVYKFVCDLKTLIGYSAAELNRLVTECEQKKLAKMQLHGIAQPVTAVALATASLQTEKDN
Summary of the method: as §1

[4] = target: T4, ERG (Homo sapiens, UniProt P11308 1-479); conditions: protein: recombinant; tags: N-terminal GST; dsDNA, one strand shown
T4 sequence: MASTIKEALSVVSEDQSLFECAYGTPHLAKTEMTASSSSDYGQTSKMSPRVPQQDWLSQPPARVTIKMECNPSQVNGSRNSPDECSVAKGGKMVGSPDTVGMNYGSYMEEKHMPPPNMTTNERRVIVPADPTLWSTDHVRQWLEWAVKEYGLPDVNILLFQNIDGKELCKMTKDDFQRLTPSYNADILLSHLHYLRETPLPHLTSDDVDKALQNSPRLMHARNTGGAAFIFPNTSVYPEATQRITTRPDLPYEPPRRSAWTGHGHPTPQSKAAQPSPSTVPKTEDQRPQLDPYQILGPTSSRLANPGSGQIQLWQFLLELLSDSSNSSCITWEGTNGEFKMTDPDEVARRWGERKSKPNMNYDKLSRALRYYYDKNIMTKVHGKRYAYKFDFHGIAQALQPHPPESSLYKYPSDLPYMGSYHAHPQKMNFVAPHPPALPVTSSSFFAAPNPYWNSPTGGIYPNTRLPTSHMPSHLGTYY
Summary of the method: as §1

[5] = target: ELF1 (Homo sapiens, UniProt P32519 1-619); conditions: protein: recombinant; tags: N-terminal GST; dsDNA, one strand shown
Summary of the method: as §1

[6] = target: T5, EHF (Homo sapiens, UniProt Q9NZC4 1-300); conditions: protein: recombinant; tags: N-terminal GST; dsDNA, one strand shown
T5 sequence: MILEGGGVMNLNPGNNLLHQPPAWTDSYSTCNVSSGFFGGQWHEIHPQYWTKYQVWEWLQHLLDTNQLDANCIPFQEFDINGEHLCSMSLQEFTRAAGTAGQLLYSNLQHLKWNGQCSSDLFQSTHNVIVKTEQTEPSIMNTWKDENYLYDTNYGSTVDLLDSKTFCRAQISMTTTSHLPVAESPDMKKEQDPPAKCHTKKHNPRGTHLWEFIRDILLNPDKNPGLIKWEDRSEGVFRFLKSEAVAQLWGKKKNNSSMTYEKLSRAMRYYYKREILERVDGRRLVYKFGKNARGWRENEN
Summary of the method: as §1

[7] = target: SPI1 (Homo sapiens, UniProt P17947 1-270); conditions: protein: recombinant; tags: N-terminal GST; dsDNA, one strand shown
Summary of the method: as §1

[8] = target: SPIB (Homo sapiens, UniProt Q01892 1-262); conditions: protein: recombinant; tags: N-terminal GST; dsDNA, one strand shown
Summary of the method: as §1

[9] = target: T6, ELK3 (Homo sapiens, UniProt P41970 1-407); conditions: protein: recombinant; tags: N-terminal GST; dsDNA, one strand shown
T6 sequence: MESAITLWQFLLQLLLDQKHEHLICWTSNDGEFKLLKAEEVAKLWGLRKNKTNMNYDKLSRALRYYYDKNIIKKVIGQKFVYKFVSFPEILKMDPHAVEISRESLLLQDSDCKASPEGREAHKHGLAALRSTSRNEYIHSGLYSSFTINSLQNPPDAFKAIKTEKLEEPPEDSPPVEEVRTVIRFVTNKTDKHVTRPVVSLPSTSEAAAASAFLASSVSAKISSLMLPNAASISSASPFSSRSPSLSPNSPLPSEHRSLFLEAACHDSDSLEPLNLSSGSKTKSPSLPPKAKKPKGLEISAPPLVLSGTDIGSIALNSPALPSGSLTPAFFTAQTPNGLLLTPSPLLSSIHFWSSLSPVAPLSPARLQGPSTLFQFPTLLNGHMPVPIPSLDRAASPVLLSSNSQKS
Summary of the method: as §1

[10] = target: T7, FEV (Homo sapiens, UniProt Q99581 1-238); conditions: protein: recombinant; tags: N-terminal GST; dsDNA, one strand shown
T7 sequence: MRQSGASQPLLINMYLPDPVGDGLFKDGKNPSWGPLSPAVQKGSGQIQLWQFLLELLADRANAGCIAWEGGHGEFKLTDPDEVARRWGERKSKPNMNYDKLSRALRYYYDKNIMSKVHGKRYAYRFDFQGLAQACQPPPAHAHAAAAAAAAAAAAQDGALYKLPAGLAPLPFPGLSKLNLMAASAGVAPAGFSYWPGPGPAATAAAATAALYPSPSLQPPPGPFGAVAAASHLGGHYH
Summary of the method: as §1

[11] = target: ETV5 (Homo sapiens, UniProt P41161 1-510); conditions: protein: recombinant; tags: N-terminal GST; dsDNA, one strand shown
Summary of the method: as §1

[12] = target: HSF1 (Homo sapiens, UniProt Q00613 1-529); conditions: protein: recombinant; tags: N-terminal GST; chain copies: 3; dsDNA, one strand shown
Summary of the method: as §1

[13] = target: T8, SPIC (Homo sapiens, UniProt Q8N5J4 1-248); conditions: protein: recombinant; tags: N-terminal GST; dsDNA, one strand shown
T8 sequence: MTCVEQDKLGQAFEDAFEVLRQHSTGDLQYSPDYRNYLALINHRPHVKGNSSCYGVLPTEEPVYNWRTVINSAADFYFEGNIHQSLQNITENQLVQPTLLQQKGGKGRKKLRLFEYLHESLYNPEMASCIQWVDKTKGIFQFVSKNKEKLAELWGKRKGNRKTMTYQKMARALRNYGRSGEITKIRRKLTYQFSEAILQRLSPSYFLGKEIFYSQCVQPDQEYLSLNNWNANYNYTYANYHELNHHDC
Summary of the method: as §1

[14] = target: ELF4 (Homo sapiens, UniProt Q99607 1-663); conditions: protein: recombinant; tags: N-terminal GST; dsDNA, one strand shown
Summary of the method: as §1

[15] = target: T9, ELK4 (Homo sapiens, UniProt P28324-2 1-405); conditions: protein: recombinant; tags: N-terminal GST; dsDNA, one strand shown
T9 sequence: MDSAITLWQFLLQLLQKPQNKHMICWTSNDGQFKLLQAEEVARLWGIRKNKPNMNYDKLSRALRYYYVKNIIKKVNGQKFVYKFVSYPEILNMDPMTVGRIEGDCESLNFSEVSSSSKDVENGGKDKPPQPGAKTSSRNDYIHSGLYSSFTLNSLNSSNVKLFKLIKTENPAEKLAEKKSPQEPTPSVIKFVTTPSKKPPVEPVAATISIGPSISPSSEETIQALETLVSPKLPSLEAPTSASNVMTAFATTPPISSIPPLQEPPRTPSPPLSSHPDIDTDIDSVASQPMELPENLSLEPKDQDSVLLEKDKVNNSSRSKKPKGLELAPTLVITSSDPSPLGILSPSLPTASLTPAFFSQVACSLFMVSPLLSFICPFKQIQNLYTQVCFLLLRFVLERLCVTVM
Summary of the method: as §1

[16] = target: T10, ETV2 (Homo sapiens, UniProt O00321 1-342); conditions: protein: recombinant; tags: N-terminal GST; dsDNA, one strand shown
T10 sequence: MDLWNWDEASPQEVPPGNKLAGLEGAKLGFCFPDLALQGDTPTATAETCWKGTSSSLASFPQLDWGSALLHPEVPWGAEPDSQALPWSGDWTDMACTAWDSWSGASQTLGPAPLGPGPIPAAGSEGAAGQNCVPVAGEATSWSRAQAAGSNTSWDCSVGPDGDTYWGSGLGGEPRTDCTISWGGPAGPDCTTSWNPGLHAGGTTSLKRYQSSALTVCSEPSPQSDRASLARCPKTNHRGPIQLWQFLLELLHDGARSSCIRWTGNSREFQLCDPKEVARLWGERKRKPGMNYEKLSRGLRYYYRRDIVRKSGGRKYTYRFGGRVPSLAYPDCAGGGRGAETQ
Summary of the method: as §1

[17] = target: T11, ELF3 (Homo sapiens, UniProt P78545 1-371); conditions: protein: recombinant; tags: N-terminal GST; dsDNA, one strand shown
T11 sequence: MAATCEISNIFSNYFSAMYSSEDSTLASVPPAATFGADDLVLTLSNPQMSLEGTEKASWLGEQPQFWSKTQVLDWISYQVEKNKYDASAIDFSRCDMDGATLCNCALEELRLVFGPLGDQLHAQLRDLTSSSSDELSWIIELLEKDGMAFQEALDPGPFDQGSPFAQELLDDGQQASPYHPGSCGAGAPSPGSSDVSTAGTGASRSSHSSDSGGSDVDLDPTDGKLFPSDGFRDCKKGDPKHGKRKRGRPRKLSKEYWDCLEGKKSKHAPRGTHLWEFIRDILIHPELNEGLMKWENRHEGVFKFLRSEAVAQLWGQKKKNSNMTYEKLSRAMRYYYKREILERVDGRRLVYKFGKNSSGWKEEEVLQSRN
Summary of the method: as §1

[18] = target: CRX (Homo sapiens, UniProt O43186 1-299); conditions: protein: recombinant; tags: N-terminal GST; dsDNA, one strand shown
Summary of the method: as §1

[19] = target: ETV1 (Homo sapiens, UniProt P50549 1-477); conditions: protein: recombinant; tags: N-terminal GST; dsDNA, one strand shown
Summary of the method: as §1

Chain of HSF1 (Q00613 whole entry): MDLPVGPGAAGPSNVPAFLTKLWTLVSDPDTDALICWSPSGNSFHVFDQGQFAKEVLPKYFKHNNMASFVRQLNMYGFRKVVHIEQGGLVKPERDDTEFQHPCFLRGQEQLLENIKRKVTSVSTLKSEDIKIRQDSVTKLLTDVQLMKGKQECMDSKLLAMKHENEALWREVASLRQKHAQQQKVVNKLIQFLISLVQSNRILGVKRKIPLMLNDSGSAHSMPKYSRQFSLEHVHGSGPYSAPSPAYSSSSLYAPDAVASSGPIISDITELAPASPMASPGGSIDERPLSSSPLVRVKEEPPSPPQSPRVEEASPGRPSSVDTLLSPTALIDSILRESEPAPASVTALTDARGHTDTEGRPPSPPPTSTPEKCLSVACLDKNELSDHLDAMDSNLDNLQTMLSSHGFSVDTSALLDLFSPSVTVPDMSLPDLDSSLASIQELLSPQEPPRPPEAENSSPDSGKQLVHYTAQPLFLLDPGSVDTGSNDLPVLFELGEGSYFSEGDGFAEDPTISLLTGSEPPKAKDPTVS
Chain of ETV1 (P50549 whole entry): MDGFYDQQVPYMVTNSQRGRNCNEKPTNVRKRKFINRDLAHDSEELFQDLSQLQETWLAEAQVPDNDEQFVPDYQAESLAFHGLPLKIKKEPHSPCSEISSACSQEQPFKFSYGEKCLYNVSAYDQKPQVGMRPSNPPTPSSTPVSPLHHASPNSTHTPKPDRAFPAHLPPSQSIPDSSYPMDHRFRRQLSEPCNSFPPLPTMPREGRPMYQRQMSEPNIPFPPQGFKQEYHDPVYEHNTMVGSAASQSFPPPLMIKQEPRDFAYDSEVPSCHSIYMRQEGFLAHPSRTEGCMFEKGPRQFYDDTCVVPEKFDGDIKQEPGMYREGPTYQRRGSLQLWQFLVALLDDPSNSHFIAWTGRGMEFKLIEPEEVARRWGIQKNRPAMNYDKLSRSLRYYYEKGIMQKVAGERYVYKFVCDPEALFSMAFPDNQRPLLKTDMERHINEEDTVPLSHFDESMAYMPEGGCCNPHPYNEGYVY
Chain of CRX (O43186 whole entry): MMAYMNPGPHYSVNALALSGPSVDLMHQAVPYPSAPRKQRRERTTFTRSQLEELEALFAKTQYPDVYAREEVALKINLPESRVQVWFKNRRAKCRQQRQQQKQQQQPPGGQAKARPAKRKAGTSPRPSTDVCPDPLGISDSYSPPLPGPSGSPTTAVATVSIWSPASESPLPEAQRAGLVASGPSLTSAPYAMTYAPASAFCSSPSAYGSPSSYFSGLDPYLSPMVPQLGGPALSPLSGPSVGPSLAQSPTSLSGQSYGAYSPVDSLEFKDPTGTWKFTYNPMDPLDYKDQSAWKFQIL
Chain of ETV5 (P41161 whole entry): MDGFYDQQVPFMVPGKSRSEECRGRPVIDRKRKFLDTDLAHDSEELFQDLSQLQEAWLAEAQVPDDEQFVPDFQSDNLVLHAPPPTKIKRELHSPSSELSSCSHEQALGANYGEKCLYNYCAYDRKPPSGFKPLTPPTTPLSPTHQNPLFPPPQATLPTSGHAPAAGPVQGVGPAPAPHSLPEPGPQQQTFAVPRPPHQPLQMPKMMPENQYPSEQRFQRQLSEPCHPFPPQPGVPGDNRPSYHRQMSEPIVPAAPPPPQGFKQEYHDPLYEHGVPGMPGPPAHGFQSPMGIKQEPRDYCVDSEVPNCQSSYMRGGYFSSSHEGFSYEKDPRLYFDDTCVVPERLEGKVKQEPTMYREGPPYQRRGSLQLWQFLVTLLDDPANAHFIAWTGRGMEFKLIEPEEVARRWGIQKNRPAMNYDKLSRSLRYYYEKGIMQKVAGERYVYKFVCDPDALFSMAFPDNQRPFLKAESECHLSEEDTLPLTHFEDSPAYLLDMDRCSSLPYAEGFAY
Chain of ELF4 (Q99607 whole entry): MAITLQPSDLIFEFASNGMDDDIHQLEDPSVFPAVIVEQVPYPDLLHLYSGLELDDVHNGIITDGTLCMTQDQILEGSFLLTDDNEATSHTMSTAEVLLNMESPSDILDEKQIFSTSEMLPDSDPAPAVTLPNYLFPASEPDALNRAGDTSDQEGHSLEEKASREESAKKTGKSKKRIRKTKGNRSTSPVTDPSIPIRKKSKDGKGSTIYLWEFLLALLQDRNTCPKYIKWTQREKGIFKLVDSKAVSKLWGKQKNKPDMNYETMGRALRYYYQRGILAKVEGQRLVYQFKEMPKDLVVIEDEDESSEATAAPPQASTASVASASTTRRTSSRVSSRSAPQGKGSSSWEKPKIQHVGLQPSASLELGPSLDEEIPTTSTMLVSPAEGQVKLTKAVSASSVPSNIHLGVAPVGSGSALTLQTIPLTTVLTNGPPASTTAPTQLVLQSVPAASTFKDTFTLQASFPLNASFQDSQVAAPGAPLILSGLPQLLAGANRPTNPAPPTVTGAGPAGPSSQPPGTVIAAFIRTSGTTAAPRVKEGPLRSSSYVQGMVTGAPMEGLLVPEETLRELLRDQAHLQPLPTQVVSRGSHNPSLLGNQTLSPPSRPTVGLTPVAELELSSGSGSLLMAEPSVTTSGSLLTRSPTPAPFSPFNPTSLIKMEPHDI
Chain of ELF1 (P32519 whole entry): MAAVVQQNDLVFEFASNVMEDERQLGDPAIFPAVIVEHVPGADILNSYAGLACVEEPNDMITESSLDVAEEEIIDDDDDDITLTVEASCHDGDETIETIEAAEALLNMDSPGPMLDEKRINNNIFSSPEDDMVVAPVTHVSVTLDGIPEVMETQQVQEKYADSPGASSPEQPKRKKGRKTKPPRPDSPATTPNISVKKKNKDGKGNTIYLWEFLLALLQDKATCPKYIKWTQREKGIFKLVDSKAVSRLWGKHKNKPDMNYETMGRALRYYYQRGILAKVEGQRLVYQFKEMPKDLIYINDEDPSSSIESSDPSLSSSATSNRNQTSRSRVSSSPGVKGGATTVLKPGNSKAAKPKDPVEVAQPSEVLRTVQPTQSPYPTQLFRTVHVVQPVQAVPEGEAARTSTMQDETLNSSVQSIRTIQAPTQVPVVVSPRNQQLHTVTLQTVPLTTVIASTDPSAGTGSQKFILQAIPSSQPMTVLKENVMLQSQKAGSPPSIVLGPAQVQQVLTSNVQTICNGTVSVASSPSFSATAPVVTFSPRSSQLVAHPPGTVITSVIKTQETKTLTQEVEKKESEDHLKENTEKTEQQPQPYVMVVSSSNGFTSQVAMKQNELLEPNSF
Chain of SPIB (Q01892 whole entry): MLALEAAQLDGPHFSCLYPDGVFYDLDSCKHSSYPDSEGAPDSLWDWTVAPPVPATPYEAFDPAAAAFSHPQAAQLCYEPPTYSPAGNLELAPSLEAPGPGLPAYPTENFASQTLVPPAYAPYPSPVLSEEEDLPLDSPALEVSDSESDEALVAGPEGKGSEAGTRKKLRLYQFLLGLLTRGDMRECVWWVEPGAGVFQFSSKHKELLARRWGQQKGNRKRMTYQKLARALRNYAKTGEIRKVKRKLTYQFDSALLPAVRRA

CTAATG
binding signal [1]: 1.34 fold enrichment (6-mer frequency, TF over GST control) | binding signal [2]: 1.22 fold enrichment (6-mer frequency, TF over GST control) | binding signal [3]: 1.26 fold enrichment (6-mer frequency, TF over GST control) | binding signal [4]: 1.18 fold enrichment (6-mer frequency, TF over GST control) | binding signal [5]: 1.23 fold enrichment (6-mer frequency, TF over GST control) | binding signal [6]: 1.28 fold enrichment (6-mer frequency, TF over GST control) | binding signal [7]: 1.26 fold enrichment (6-mer frequency, TF over GST control) | binding signal [8]: 1.26 fold enrichment (6-mer frequency, TF over GST control) | binding signal [9]: 1.46 fold enrichment (6-mer frequency, TF over GST control) | binding signal [10]: 1.16 fold enrichment (6-mer frequency, TF over GST control) | binding signal [11]: 1.25 fold enrichment (6-mer frequency, TF over GST control) | binding signal [12]: 1.31 fold enrichment (6-mer frequency, TF over GST control) | binding signal [13]: 1.35 fold enrichment (6-mer frequency, TF over GST control) | binding signal [14]: 1.36 fold enrichment (6-mer frequency, TF over GST control) | binding signal [15]: 1.34 fold enrichment (6-mer frequency, TF over GST control) | binding signal [16]: 1.12 fold enrichment (6-mer frequency, TF over GST control) | binding signal [17]: 1.27 fold enrichment (6-mer frequency, TF over GST control) | binding signal [18]: 1.6 fold enrichment (6-mer frequency, TF over GST control) | binding signal [19]: 1.29 fold enrichment (6-mer frequency, TF over GST control)
